# Results filed as inconclusive are left out. Where a call stands in place of a potency, no number is given. Calls of active or inactive are those of the source. Unless noted, calls come from the whole dose curve; as a rule, active = well fitted inhibition curve with a large enough effect in the repeat runs; inconclusive = weak or mixed curves; inactive = no such curve, though single readings can be large or run the other way.
# Target: Acetylcholinesterase (Homo sapiens) (UniProt P22303)
# Assay: Acetylcholinesterase (AChE) small molecule antagonists: enzyme-based qHTS assay with human liver microsomes (AID 1347399; calls by dose curve; note: nearly all actives have a fitted effect of over 60% in size)
# Conditions: Potency: qHTS inhibition; series mostly up to 115 µM
# In short: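 Recombinant human AChE (50 mU/mL in the enzyme mix) and human liver microsomes (0.25 mg/mL final) were preincubated with compound and NADPH (0.25 mg/mL final) for 30 min at 37 C. Acetylthiocholine/DTNB was then added; thiocholine was read colorimetrically after 10 min at room temperature.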
# Chain of Acetylcholinesterase (Homo sapiens) (P22303 whole entry, looked up): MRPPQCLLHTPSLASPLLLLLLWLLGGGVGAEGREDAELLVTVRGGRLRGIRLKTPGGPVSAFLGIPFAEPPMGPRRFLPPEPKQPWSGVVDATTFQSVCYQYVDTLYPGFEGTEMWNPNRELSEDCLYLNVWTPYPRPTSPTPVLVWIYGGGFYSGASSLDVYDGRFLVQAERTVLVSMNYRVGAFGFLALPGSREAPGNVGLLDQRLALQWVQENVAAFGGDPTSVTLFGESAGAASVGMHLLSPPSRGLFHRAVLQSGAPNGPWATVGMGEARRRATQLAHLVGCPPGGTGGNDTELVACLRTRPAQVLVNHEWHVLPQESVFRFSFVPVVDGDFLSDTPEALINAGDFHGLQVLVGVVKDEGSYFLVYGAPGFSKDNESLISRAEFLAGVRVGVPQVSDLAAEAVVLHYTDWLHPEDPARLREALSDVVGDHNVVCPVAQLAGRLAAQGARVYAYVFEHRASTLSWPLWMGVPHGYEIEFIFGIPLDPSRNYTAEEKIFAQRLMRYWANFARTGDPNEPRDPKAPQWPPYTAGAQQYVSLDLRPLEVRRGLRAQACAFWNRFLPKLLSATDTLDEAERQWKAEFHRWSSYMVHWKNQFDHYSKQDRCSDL
row,Compound,Potency
1,Oc1c(Br)c(Br)c(Br)c(Br)c1Br,inactive
2,Cc1cc(N=Nc2ccccc2C)ccc1N,inactive
3,CC1(C)CC/C(=C/c2ccc(Cl)cc2)C1(O)Cn1cncn1 (configuration not stated),inactive
4,Clc1ccc(CO/N=C(\Cn2ccnc2)c2ccc(Cl)cc2Cl)c(Cl)c1,inactive
5,CCCN(CC)CC1COC2(CCC(C(C)(C)C)CC2)O1 (configuration not stated),inactive
6,CCCCCCCCCCCCCCCCCCn1cc[n+](C)c1,inactive
7,Cc1ccc(CCl)cc1,inactive
8,CCOCn1c(-c2ccc(Cl)cc2)c(C#N)c(Br)c1C(F)(F)F,inactive
9,CC(=O)c1ccc(-c2ccccc2)cc1,inactive
10,CC[C@H](C)[C@H]1O[C@]2(C=C[C@@H]1C)C[C@@H]1C[C@@H](C/C=C(\C)[C@@H](O[C@H]3C[C@H](OC)[C@@H](O[C@H]4C[C@H](OC)[C@@H](O)[C@H](C)O4)[C@H](C)O3)[C@@H](C)/C=C/C=C3\CO[C@@H]4[C@H](O)C(C)=C[C@@H](C(=O)O1)[C@]34O)O2,inactive
11,Clc1ccc(CSC(Cn2ccnc2)c2ccc(Cl)cc2Cl)cc1 (configuration not stated),inactive
12,CC(C)[C@H](C(=O)OC(C#N)c1cccc(Oc2ccccc2)c1)c1ccc(OC(F)F)cc1 (some centres not stated),inactive
13,CC(Cl)CN(C)C (configuration not stated),inactive

# Target: Cytochrome P450 2D6 (Homo sapiens) (UniProt P10635)
# Sequence (P10635 whole entry, looked up): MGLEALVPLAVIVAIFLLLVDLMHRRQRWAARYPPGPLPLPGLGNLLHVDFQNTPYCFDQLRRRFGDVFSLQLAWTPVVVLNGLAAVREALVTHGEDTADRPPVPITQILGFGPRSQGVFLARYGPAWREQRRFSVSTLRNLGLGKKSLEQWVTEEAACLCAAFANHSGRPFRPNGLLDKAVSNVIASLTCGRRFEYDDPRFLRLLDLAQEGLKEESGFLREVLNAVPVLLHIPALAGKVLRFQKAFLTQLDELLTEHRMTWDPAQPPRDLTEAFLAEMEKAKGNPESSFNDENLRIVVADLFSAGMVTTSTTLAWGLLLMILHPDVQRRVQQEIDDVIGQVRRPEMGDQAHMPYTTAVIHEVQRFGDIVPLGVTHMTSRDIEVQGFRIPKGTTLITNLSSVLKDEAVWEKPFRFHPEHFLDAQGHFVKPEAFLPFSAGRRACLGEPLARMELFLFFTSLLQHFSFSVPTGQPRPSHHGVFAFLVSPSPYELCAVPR
# Assay: Cytochrome P450 Family 2 Subfamily D Member 6 (CYP2D6) small molecule antagonists: luciferase reporter qHTS assay (AID 1671196); note: nearly all actives have a fitted effect of over 50% in size; note: potency is the fitted concentration of half-maximal effect
# Conditions: P450-Glo CYP2D6 enzyme assay, luciferin luminescence, 1 h; series mostly up to 115 µM
# In short: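 Luminogenic proluciferin substrate, CYP2D6 enzyme; 10 min RT preincubation with compound, NADPH regeneration system added, 1 h RT. Stop/detection reagent, 20 min RT, luminescence read (RLU). Signal proportional to CYP activity.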
row,Compound,Potency
1,CC(C)CC(C)N (configuration not stated),inactive
2,O=C1C=CC(=O)c2ccccc21,15.9 µM (active)
3,COC(=O)N(C(=O)N1COC2(C(=O)OC)Cc3cc(Cl)ccc3C2=N1)c1ccc(OC(F)(F)F)cc1 (configuration not stated),inactive
4,CC(Cc1ccc(C(C)(C)C)cc1)CN1C[C@@H](C)O[C@@H](C)C1 (some centres not stated),8.94 µM (active)
5,Cc1cccc(OP(=O)(Oc2cccc(C)c2)Oc2cccc(C)c2)c1,inactive
6,Oc1ccccc1Br,inactive
7,Cc1cc(Cl)ccc1O[C@H](C)C(=O)O,inactive
8,[Cl][Sb]([Cl])[Cl],inactive
9,N#C/C=C/C#N,74.4 µM (active)
10,C=CC(=O)N(C)C,inactive
11,CCCOCC(=Nc1ccc(Cl)cc1C(F)(F)F)n1ccnc1,35.6 µM (active)
12,CN(CCCC(O)c1cccnc1)N=O (configuration not stated),inactive
13,CC(C)CC(C)Nc1ccc(Nc2ccccc2)cc1 (configuration not stated),2.78 µM (active)
14,CC(O)C#N (configuration not stated),inactive
15,c1ccc2cc3c(cc2c1)-c1cccc2cccc-3c12,inactive
16,N#CNC#N,inactive
17,ClC1=C(Cl)[C@]2(Cl)[C@@H]3[C@@H]4C[C@@H]([C@H]5O[C@@H]45)[C@@H]3[C@@]1(Cl)C2(Cl)Cl,25.2 µM (active)

row,Compound,Potency
1,CCOP(=S)(OCC)SCS(=O)(=O)CC,39.9 µM (active)
2,ClC(Cl)=C(c1ccc(Cl)cc1)c1ccc(Cl)cc1,inactive
3,Clc1ccc(CCC(Cn2ccnc2)Sc2c(Cl)cccc2Cl)cc1 (configuration not stated),2.19 µM (active)
4,Nc1ccc(Sc2ccc(N)cc2)cc1,31.7 µM (active)
5,O=C(O)C1C2CCC(O2)C1C(=O)O (configuration not stated),inactive
6,c1cc[c]([Sb]([c]2ccccc2)[c]2ccccc2)cc1,inactive
7,Oc1c(Br)c(Br)c(Br)c(Br)c1Br,inactive
8,Cc1cc(N=Nc2ccccc2C)ccc1N,63.3 µM (active)
9,CC1(C)CC/C(=C/c2ccc(Cl)cc2)C1(O)Cn1cncn1 (configuration not stated),12.6 µM (active)
10,CCCN(CC)CC1COC2(CCC(C(C)(C)C)CC2)O1 (configuration not stated),12.6 µM (active)
11,CCCCCCCCCCCCCCCCCCn1cc[n+](C)c1,0.888 µM (active)
12,Cc1ccc(CCl)cc1,inactive
13,CCOCn1c(-c2ccc(Cl)cc2)c(C#N)c(Br)c1C(F)(F)F,35.6 µM (active)
14,CC(=O)c1ccc(-c2ccccc2)cc1,inactive
15,CC[C@H](C)[C@H]1O[C@]2(C=C[C@@H]1C)C[C@@H]1C[C@@H](C/C=C(\C)[C@@H](O[C@H]3C[C@H](OC)[C@@H](O[C@H]4C[C@H](OC)[C@@H](O)[C@H](C)O4)[C@H](C)O3)[C@@H](C)/C=C/C=C3\CO[C@@H]4[C@H](O)C(C)=C[C@@H](C(=O)O1)[C@]34O)O2,33.3 µM (active)
16,CC(C)[C@H](C(=O)OC(C#N)c1cccc(Oc2ccccc2)c1)c1ccc(OC(F)F)cc1 (some centres not stated),5.03 µM (active)
17,CC(Cl)CN(C)C (configuration not stated),inactive
